Data as given in PubChem BioAssay (NCATS).
Records with an inconclusive call do not appear. Activity calls are given as the source filed them. Calls come from the whole dose curve; as a rule, active = well fitted cell-killing curve with a large enough effect; inconclusive = small, poorly fitted or top-dose-only effect, or effect the other way; inactive = flat fitted curve, though single readings scatter.

Assay: MultiTox-Fluor Cytotoxicity Assay - LYMP1-002 - Live Cells (AID 955)
Conditions: LYMP1-002 lymphoblastoid live-cell protease fluorescence viability; series mostly up to 46.1 µM
Source text: NIH Chemical Genomics Center [NCGC]
NIH Molecular Libraries Screening Centers Network [MLSCN]
National Institutes of Environmental Health Sciences [NIEHS]
National Toxicology Program [NTP]
We have developed a 1536-well cell-based assay for quantitative high throughput screening (qHTS) against a number of cell lines to determine in vitro cytotoxicity of small molecules. This particular assay uses a human lymphoblastoid cell line (LYMP1-002) purchased from Coriell Institute.
NCGC Assay Protocol Summary:
The MultiTox-Fluor Cytotoxicity Assay (Promega) is a homogeneous method to simultaneously measure the relative number of live and dead cells in culture by detecting changes in cell membrane integrity. There are two fluorogenic peptide substrates in the assay reagent. Viable cells are determined when the cell-permeant substrate (GF-AFC) enters the cell and is cleaved by protease from live cells resulting in liberated fluorophore. This live-cell protease activity restricted to viable cells is proportional to cell number. The dead cells are determined by using fluorogenic cell-impermeant peptide substrate (bis-AAF-R110) which cleaved by dead cell proteases leaking from damaged cell membrane.
Using the MultiTox-Fluor Cytotoxicity Assay, the relative number of live cells was measured in the lymphoblastoid cell line with complete culture medium following compound treatment for 16 hours. The assay was performed in opaque black Kalypsys 1536-well plates. In the screen, tetraoctylammonium bromide was used as positive control. Library compounds were measured for their ability to cause acute toxicity in the cell line, as reflected by a decrease in live cell protease activity, in a concentration-dependent manner. […] AC50 values were determined from concentration-response data modeled with the standard Hill equation.
qHTS protocol for MultiTox-Fluor Cytotoxicity assay
[Step] [Parameter] [Value] [Description]
1. Reagent; 5 uL; 2500 lymphoblastoid cells/well
2. Time; 5 hr; 37 C incubation
4. Controls; 23 nL; Tetraoctylammonium bromide 6.4pM to 92 uM
5. Time; 16 hr; 37 C incubation
6. Reagent; 5 uL; MuliTox-Fluor Assay reagent
7. Time; 60 min; Room Temperature
8. Detection; live-cell fluorescence (Ex/Em=405/510); EnVision plate reader
Keywords: cell viability, cytotoxicity, lymphoblastoid cell line, fluorescence, NTPHTS, NTPHTS_NCGC, NIEHS, EPA, DSSTox, MLSMR, MLSCN, NIH Roadmap, qHTS, NCGC
For `Clc1ccccc1`, the outcome was “inactive”.
With `COc1ccc(C=O)cc1` the outcome was “inactive”.
For `Oc1cc(Cl)ccc1Cl`, the outcome was “inactive”.
For `C=CCO`, the outcome was “inactive”.
For `O=C(O)C(Cl)Br` (stereo not given), the outcome was “inactive”.
In the case of `CCOC(=O)CBr`, the outcome is reported as “inactive”.
With `Nc1ccc(Cl)c(Cl)c1` the outcome was “inactive”.
With `Cc1cccc(N)c1C` the outcome was “inactive”.
In the case of `Nn1cnnc1`, the outcome is reported as “inactive”.
For `O=[N+]([O-])c1ccccc1CCl`, the outcome was “inactive”.
In the case of `c1ccc(Nc2ccc(Nc3ccccc3)cc2)cc1`, the outcome is reported as “inactive”.
For `CCCCOCC1CO1` (stereo not given), the outcome was “inactive”.
With `CN(C)C(=O)Nc1ccc(Cl)cc1` the outcome was “inactive”.
In the case of `CC(C)CC(C)N` (stereo not given), the outcome is reported as “inactive”.
With `CCCCCCCCCCCCCl` the outcome was “inactive”.
With `O=[N+]([O-])c1cc(Cl)c(Cl)c(Cl)c1` the outcome was “inactive”.
For `NC1CCC(CC2CCC(N)CC2)CC1` (stereo not given), the outcome was “inactive”.
For `ClCC(Cl)Cl`, the outcome was “inactive”.
For `CC(C#N)CCC#N` (stereo not given), the outcome was “inactive”.
In the case of `CN(C)N=O`, the outcome is reported as “inactive”.
For `COC(=O)c1ccccc1N`, the outcome was “inactive”.
For `CC(=O)CCC(C)=O`, the outcome was “inactive”.
With `Cc1ccc(OP(=O)(Oc2ccc(C)cc2)Oc2ccc(C)cc2)cc1` the outcome was “inactive”.
In the case of `c1ccc(OCC2CO2)cc1` (stereo not given), the outcome is reported as “inactive”.
For `Cc1ccc(N)cc1Cl`, the outcome was “inactive”.
In the case of `Clc1cccc(Cl)c1`, the outcome is reported as “inactive”.
In the case of `BrCCc1ccccc1`, the outcome is reported as “inactive”.
With `CC(C)(C)C(O)(CCc1ccc(Cl)cc1)Cn1cncn1` (stereo not given) the outcome was “inactive”.
With `N#CC(Cl)(Cl)Cl` the outcome was “inactive”.
With `[O-][Cl+]O` the outcome was “inactive”.
For `Oc1c(Cl)c(Cl)cc(Cl)c1Cl`, the outcome was “inactive”.
In the case of `O=[N+]([O-])c1ccc2c3c(cccc13)CC2`, the outcome is reported as “inactive”.
With `Cl/C=C/Cl` the outcome was “inactive”.
For `O=C(O)c1cccc(Cl)c1`, the outcome was “inactive”.
In the case of `O=C(O)CBr`, the outcome is reported as “inactive”.
In the case of `C[N+](=O)[O-]`, the outcome is reported as “inactive”.
With `N#CCBr` the outcome was “inactive”.
With `CC(C)Br` the outcome was “inactive”.
In the case of `O=C(O)c1cc(Cl)ccc1Cl`, the outcome is reported as “inactive”.
For `CC(C)(Cl)Cl`, the outcome was “inactive”.
